Test results from paper PMC7826789 (International Journal of Molecular Sciences, 2021).

How the values were obtained:
Conditions in all cases: Compound Concentration (nM):1000
[1] = system: WEE1
[2] = system: WEE2
[3] = system: WNK1
[4] = system: WNK2
[5] = system: WNK3
[6] = system: WNK4
[7] = system: T1, YANK1
T1 construct: gene STK32A

[8] = system: T2, YANK2
T2 construct: gene STK32B

[9] = system: T3, YANK3
T3 construct: gene STK32C

[10] = system: T4, YES
T4 construct: gene YES1
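Also: KINOMEscan scanMAX binding as percent activity remaining versus control; lower means stronger binding.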

Structure (SMILES) | Percent Control [1] [%] | Percent Control [2] [%] | Percent Control [3] [%] | Percent Control [4] [%] | Percent Control [5] [%] | Percent Control [6] [%] | Percent Control [7] [%] | Percent Control [8] [%] | Percent Control [9] [%] | Percent Control [10] [%]
CN1CCN(C(=O)c2ccc(NC(=O)Nc3ccc(N(C)c4ccnc(Nc5ccc(CS(C)(=O)=O)cc5)n4)cc3)cc2)CC1.Cl [GW830263A] | 100 | 99 | 94 | 67 | 93 | 100 | 68 | 100 | 100 | 96
O=C(Nc1n[nH]c2nc(-c3ccc(O)cc3)c(Br)cc12)C1CC1 [SB-725317] | 100 | 100 | 84 | 98 | 100 | 98 | 100 | 100 | 100 | 100
Cl.c1ccc(Cc2nc3ccc(Nc4ncnc5ccccc45)cc3[nH]2)cc1 [GR269666A] | 100 | 100 | 100 | 100 | 100 | 100 | 100 | 100 | 100 | 100
COC(=O)Nc1nc2ccc(Oc3ccc(NC(=O)Nc4cc(C(F)(F)F)ccc4F)cc3)cc2s1.Cl [GW693917A] | 87 | 100 | 76 | 100 | 100 | 67 | 100 | 100 | 94 | 51
CCS(=O)(=O)c1ccc(OC)c(Nc2ncc(-c3cccc(F)c3)o2)c1 [GW621970X] | 100 | 100 | 90 | 100 | 97 | 100 | 100 | 100 | 100 | 43
COc1ccc2[nH]c3c4[nH]c5ccc(OC)cc5c4c4c(c3c2c1)C(=O)NC4=O [GW296115X] | 53 | 87 | 91 | 66 | 92 | 88 | 69 | 97 | 84 | 73
CC1=C(C(=O)Nc2ccc3[nH]ncc3c2)C(c2ccc3ccccc3c2)CC(=O)N1 (centres unmarked) [GSK270822A] | 93 | 62 | 92 | 85 | 86 | 76 | 83 | 88 | 96 | 68
Nc1ncnc2occ(-c3ccc(NC(=O)Nc4cc(C(F)(F)F)ccc4F)cc3)c12 [GW770249X] | 100 | 100 | 96 | 100 | 100 | 100 | 99 | 100 | 100 | 98
CC1=C(C(=O)Nc2ccc3[nH]ncc3c2)C(c2ccc(Cl)c(Cl)c2)CC(=O)N1 (centres unmarked) [GSK299115A] | 84 | 73 | 95 | 100 | 69 | 82 | 93 | 82 | 99 | 81
NS(=O)(=O)c1ccc(N/N=C2\C(=O)Nc3ccc(-c4cnco4)cc32)cc1 [GW276655] | 88 | 72 | 87 | 100 | 56 | 100 | 56 | 100 | 63 | 69
CC(C)COC(=O)c1ccc2c(c1)/C(=C/Nc1ccc(S(N)(=O)=O)cc1)C(=O)N2 [GW416981X] | 100 | 100 | 100 | 100 | 100 | 100 | 100 | 100 | 100 | 100
CCc1ccc(Oc2nccc(-c3c(-c4ccc(F)cc4)ncn3C3CCNCC3)n2)cc1 [SB-242719] | 100 | 100 | 80 | 97 | 89 | 67 | 8.8 | 13 | 32 | 78
Cl.O=C(Nc1ccc(Oc2ccc3[nH]c(NC(=O)c4ccccc4)nc3c2)cc1)Nc1cc(C(F)(F)F)ccc1F [GW709042A] | 100 | 100 | 91 | 100 | 88 | 100 | 88 | 100 | 100 | 100
NS(=O)(=O)c1ccc(N/N=C2\C(=O)Nc3ccc(Cl)cc32)cc1 [GW280670X] | 100 | 100 | 99 | 100 | 100 | 100 | 100 | 100 | 100 | 100
COc1ccc2cc(-c3c(-c4ccncc4)nc(-c4ccc(S(C)(=O)=O)cc4C)n3C)ccc2c1 [SB-633825] | 86 | 53 | 97 | 78 | 92 | 72 | 41 | 26 | 70 | 46
C/C(Nc1ccc(S(N)(=O)=O)cc1)=C1/C(=O)Nc2ccccc21 [GW335962X] | 100 | 95 | 90 | 93 | 100 | 100 | 100 | 100 | 88 | 100
Cl.O=C(Nc1ccc(Oc2ccc3[nH]c(NC(=O)c4ccco4)nc3c2)cc1)Nc1cc(C(F)(F)F)ccc1F [GW683134A] | 100 | 100 | 90 | 100 | 100 | 100 | 82 | 100 | 100 | 61
COc1cc(N2CCN(C(C)C)CC2)ccc1Nc1nc(Nc2ccc(F)cc2C(=O)NC[C@@H](O)CO)c2cc[nH]c2n1 [GSK1392956A] | 96 | 100 | 92 | 100 | 100 | 69 | 100 | 100 | 100 | 99
COc1ccc(COc2ccc(Cc3cnc(N)nc3N)cc2OC)cc1 [GW632580X] | 98 | 83 | 98 | 84 | 92 | 82 | 100 | 100 | 100 | 82
CN(C)CCNC(=O)Nc1ccc(N(C)c2ccnc(Nc3ccc(CS(C)(=O)=O)cc3)n2)cc1.Cl [GW830900A] | 94 | 88 | 92 | 64 | 99 | 100 | 68 | 100 | 100 | 77
